High-throughput results from PubChem.
Shown is part of a subset that was picked to be rich in hits.
Tb PYK inh – T. brucei pyruvate kinase inhibition | 0.12% of 410,000 active | TbPYK enzyme, Kinase-Glo Plus ATP luminescence, 45 min | Potency, µM (titrated, usually from 76.8 µM), for the others: top-dose activity, negative = inhibition, hits mostly inhibitors | Q57TT1; further: potency means the concentration at half of the fitted maximal effect; on the % scale 0 is the no-effect control and ±100 the full control effect; nearly all actives have a fitted effect of over 50% in size
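Enzyme and substrate buffer are dispensed first and compound is pin-transferred. ADP at 130 uM final then starts the reaction, which runs 45 min at room temperature. Detection reagent is added for 10 min before luminescence is imaged.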
Shiga toxin inh – inhibitors of Shiga toxin in Vero cells. inhibition, % at 38.7 µM. AID 2315. 9.2% of 290,000 active. Vero cells, Shiga toxin protein synthesis inhibition reporter; in the data active means inhibition mostly above about 28%, no sharp cut-off; inactive means mostly below about 43%; further: 0% is about no effect
LmPK inh – inhibitors of Leishmania mexicana pyruvate kinase; 0.37% of 290,000 active; Potency, µM (doses to about 57.5 µM), without a hit: at the highest dose activity change, negative = inhibition, actives largely listed as inhibitors; Q27686; purified LmPK, Kinase-Glo ATP luminescence, 1 h; further: potency means the concentration at half of the fitted maximal effect; on the % scale 0 is the no-effect control and ±100 the full control effect
Target sequence (Q27686 whole entry, looked up): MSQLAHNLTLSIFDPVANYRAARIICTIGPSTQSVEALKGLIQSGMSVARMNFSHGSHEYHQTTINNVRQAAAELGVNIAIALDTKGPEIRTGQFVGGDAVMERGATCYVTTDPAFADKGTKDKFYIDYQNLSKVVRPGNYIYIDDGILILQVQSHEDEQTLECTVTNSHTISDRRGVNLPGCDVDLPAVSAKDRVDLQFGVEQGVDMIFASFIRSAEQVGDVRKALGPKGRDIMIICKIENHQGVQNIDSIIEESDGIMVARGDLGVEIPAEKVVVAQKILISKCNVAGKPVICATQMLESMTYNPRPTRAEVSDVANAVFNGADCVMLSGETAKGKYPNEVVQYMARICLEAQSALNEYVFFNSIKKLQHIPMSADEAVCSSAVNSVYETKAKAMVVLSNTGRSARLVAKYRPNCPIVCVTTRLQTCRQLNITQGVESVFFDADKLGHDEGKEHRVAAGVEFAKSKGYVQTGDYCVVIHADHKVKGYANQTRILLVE
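qHTS format; LmPK 0.1 nM; substrates PEP 0.5 mM and ADP 0.1 mM. One-hour room-temperature incubation, then coupled luciferase luminescence; 0.5 nM enzyme wells mark activation.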
CHX counter – counter-screen for Shiga toxin inhibitors: cycloheximide protein synthesis inhibition; 12% of 300,000 active; max response, %; cell reporter, cycloheximide protein synthesis inhibition counterscreen; in the data active means max response mostly above about 13%, no sharp cut-off; inactive means mostly below about 14%; further: read at 38.3 µM for the half of the compounds with a filed dose; 0% is about no effect
RE007 growth inh – less growth of the S. pombe RE007 Vpr strain; S. pombe RE007 Vpr strain, BacTiter-Glo ATP luminescence, 24 h; Potency, µM (doses to about 92.2 µM), without a hit: at the top dose activity change, negative = less growth, hits mostly inhibitors; 0.21% of 360,000 active; active means well fitted falling curve with a large enough effect; inconclusive means small, poorly fitted or top-dose-only effect; inactive means no such curve, though single readings can be large or run the other way; further: potency means the concentration at half of the fitted maximal effect; on the % scale 0 is the no-effect control and ±100 the full control effect; nearly all actives have a fitted effect of over 50% in size
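Fission yeast strain RE007, carrying one chromosomally integrated HIV-1 vpr copy, was seeded at OD 0.01 in PMG+AL medium with 23 nL pinned compound. After 24 h at 30 °C and 99% humidity, viability was read by BacTiter-Glo luminescence.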
FBPA Giardia inh – Giardia lamblia aldolase inhibition | Potency, µM (titrated, usually from 59.6 µM), without a hit: at the top dose activity, negative = inhibition, hits mostly inhibitors | A8B2U2 | purified Giardia FBPA | 0.71% of 290,000 active; further: potency means the concentration at half of the fitted maximal effect; on the % scale 0 is the no-effect control and ±100 the full control effect; nearly all actives have a fitted effect of over 55% in size
Target sequence (A8B2U2 whole entry, looked up): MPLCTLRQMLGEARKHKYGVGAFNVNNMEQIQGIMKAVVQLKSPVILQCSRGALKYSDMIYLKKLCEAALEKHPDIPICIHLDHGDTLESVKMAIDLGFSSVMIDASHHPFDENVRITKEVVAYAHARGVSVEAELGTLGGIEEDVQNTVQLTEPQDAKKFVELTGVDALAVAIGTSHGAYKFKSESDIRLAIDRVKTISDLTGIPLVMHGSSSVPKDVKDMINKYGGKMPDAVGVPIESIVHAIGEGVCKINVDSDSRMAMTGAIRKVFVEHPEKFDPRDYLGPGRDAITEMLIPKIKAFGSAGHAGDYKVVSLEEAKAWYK
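Giardia FBPA (40 nM reagent) was preincubated 10 min at RT with compound (up to 57.5 uM final), then substrate plus GAPDH/TPI/NAD/arsenate coupling system with diaphorase/resazurin was added; resorufin fluorescence (525/598 nm) was read after 20 min.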
* hit, by the source's call; ? = inconclusive; · = no result shown; [ ] = dose if it differs, or a comment. Unless noted, the call rests on the fitted dose curve; in most records, active means well fitted curve in the direction sought with a large enough effect; inconclusive means small, poorly fitted or top-dose-only effect, or another doubt; inactive means no such curve, though single readings can be large; an effect the other way counts as inactive or inconclusive.

SMILES | Tb PYK inh | Shiga toxin inh | LmPK inh | CHX counter | RE007 growth inh | FBPA Giardia inh
Cc1cccc(-n2c3nc(=O)n(C)c(=O)c-3cc3c(C)nn(-c4ccccc4)c32)c1C | -2.3% | · | · | · | · | ·
COc1ccc(N(CC(=O)Nc2ccc3c(c2)OCCO3)S(=O)(=O)c2c(C)noc2C)cc1 | 0.6% | 37.4 | -3.6% | 10.8* | 0.7% | -10.0%
CCn1cc(C(=O)N2CCN(c3ccccc3F)CC2)c(=O)c2cc(S(=O)(=O)N(C)C)ccc21 | 0.3% | · | · | · | · | ·
COc1cc(/C=N/NC(=S)N/N=C/c2cc(OC)c(OC)c(OC)c2)cc(OC)c1OC | 11.1% | 86.8* | 0.2% | 38.2* | -0.1% | 7.1%
CC(C)c1ccc(-c2noc(SCC(=O)N3CCCCC3C)n2)cc1 (stereo not given) | 0.7% | · | · | · | · | ·
Cc1ccc(S(=O)(=O)CCC(=O)Nc2ccc3c(c2)OCO3)cc1 | 1.8% | 1.5 | 2.9% | 5.7 | 19.7% | -6.7%
CCn1cc2nc(SCC(=O)Nc3ccccc3F)n(Cc3ccc(C)cc3)c(=O)c2n1 | -4.8% | · | · | · | · | ·
CC[N+]1(C)CCC(O)(/C=C/c2ccccc2)C(C(=O)/C=C/c2ccccc2)C1 (stereo not given) | -11.3% | · | · | · | 8.91µM* | ·
COc1ccc(-c2cc(C(C)=O)c(C)n2CCC(=O)Nc2ccc(C(F)(F)F)cc2)cc1 | 0.5%[15.4 µM] | · | · | · | · | ·
Cc1c(CBr)[n+](=O)c2c(n1[O-])C(Br)CCC2Br (stereo not given) | ? | 16.7 | 1.5% | 14.3* | -0.3% | ?
CCOc1cccc(/C=N/NC(=S)Nc2ccccc2[N+](=O)[O-])c1O | -2.2% | 153.9* | 1.6% | 38.3* | 1.3% | 7.7%
Cc1ccc(-c2cc3ncc(C#N)c(N)n3n2)cc1 | -1.3% | 69.4* | -6.0% | 24.1* | 3.2% | -1.4%
COc1cccc(NC(=O)c2nnn(Cc3cccc(C(F)(F)F)c3)c2N)c1 | -3.0% | · | · | · | · | ·
Cc1cccc(N(CC(=O)Nc2ccccc2C(F)(F)F)S(=O)(=O)c2ccccc2)c1C | 5.4% | · | · | · | · | ·
CCOC(=O)c1c(C)c(-c2ccccc2)n(CC(=O)Nc2cc(C)cc(C)c2)c1C | 1.1% | · | · | · | · | ·
Cc1cccc(-n2c(=O)c3c(c4cc(C)ccc4n3C)n(CC(=O)NCC3CCCO3)c2=O)c1 (stereo not given) | -3.6% | · | · | · | · | ·
Cn1c(-c2ccc(F)cc2)cnc1NCc1cccc(F)c1 | 4.6% | 44.7 | 4.3% | 18.5 | -22.1% | ·
Oc1ccccc1/C=C/c1noc(-c2ccccc2O)n1 | 5.5% | 70.3* | -2.9% | 33.2* | -9.9% | -6.4%
CCCCn1c(=O)c2oc3ccccc3c2n(Cc2cccc(F)c2)c1=O | -4.4% | · | · | · | · | ·
O=C(/C=C/c1ccc(-c2ccccc2[N+](=O)[O-])o1)c1ccccc1 | -4.7% | 96.2* | -0.5% | 51.5* | -3.9% | ?
C/C(=N/NC(=O)CNC(=O)c1ccccn1)c1ccccc1 | -7.0% | 10.4 | -1.1% | 9.8 | -1.1% | -4.1%
O=C(c1ccc2ccccc2n1)N1CCN(c2ccccc2)CC1 | 0.4% | -5.0 | 5.3% | -3.4 | -12.4% | 12.7%
CCCN(CCC)c1ccc(C2N=C(N)Nc3nc4ccccc4n32)cc1 (stereo not given) | 1.4% | · | · | · | · | ·
O=S(=O)(c1ccc(Cl)cc1)c1nc(-c2cccs2)oc1N1CCCCC1 | -4.7% | · | · | · | · | ·
Cc1ccc(S(=O)(=O)c2nnn3c2nc(Nc2ccc(C(C)C)cc2)c2sccc23)cc1C | -7.4% | · | · | · | · | ·
SMILES | Tb PYK inh | Shiga toxin inh | LmPK inh | CHX counter | RE007 growth inh | FBPA Giardia inh
CC(C)N1CCC2(CC1)N=C(c1ccc3c(c1)OCO3)CC(c1cc(Cl)ccc1O)N2 (stereo not given) | 3.6% | 42.9* | -2.8% | 47.1* | ? | 1.7%
O=c1oc(Nc2ccccc2F)nc2ccccc12 | 3.9% | 52.5* | -10.7% | 33.6* | -14.6% | -6.0%
O=C1C2C3c4ccccc4C(c4ccccc43)C2C(=O)N1c1nc(-c2ccccc2)cs1 (stereo not given) | 1.3% | -14.6 | 6.6% | -2.4 | -4.2% | -1.6%
COc1ccc(Oc2ncc3nc(CCc4ccccc4)c(=O)n(CCC#N)c3n2)cc1 | -4.1% | · | · | · | · | -0.6%
O=[N+]([O-])c1ccc(NCc2ccc(Cl)cc2)nc1 | 1.6% | 62.7* | 3.5% | 39.2* | 30.8% | -2.6%
Cc1ccc(S(=O)(=O)/N=C2\C=C(NS(=O)(=O)c3ccccc3)C(=O)c3ccccc32)c(C)c1 | -21.6% | · | · | · | -13.3% | ·
O=C(Nc1nccs1)c1ccc(COc2ccccc2)o1 | -4.4% | 83.8* | -0.5% | 50.2* | -15.3% | 3.5%
CN(C)c1ccc(NC(=O)CN2C(=O)c3ccccc3Sc3ccc(C(=O)N4CCCC4)cc32)cc1 | -10.2% | · | · | · | · | ·
CCCCC(=O)Nc1nc2c(s1)COc1ccccc1-2 | -2.1% | 42.5* | -2.8% | 37.7* | -10.3% | 2.0%
Cc1ccc(C(=O)Nc2nc3ccc(S(C)(=O)=O)cc3s2)s1 | 1.6% | 72.4 | -5.2% | 69.5* | -5.9% | -1.1%
Cc1ccc(NC(=O)Nc2cnccn2)cc1Cl | 2.7% | 70.0* | -1.4% | 23.2* | 0.0% | 4.1%
CCN(C(=O)CSc1nc2ccccc2n1CC(=O)N(C)C1CCCCC1)c1ccccc1 | 1.1% | · | · | · | · | ·
CCn1c(C)nc2cc(C(=O)N/N=C/c3cccc(OC)c3O)ccc21 | -5.2% | 59.5* | 0.7% | 17.6 | -15.2% | 7.8%
CCN(CC)CCCN(Cc1cc2cc3c(cc2[nH]c1=O)OCCO3)C(=O)Nc1ccc(F)cc1 | 1.6% | 78.4* | -20.8% | 14.0* | -17.0% | -7.4%
O=C(NCCCCc1ccccc1)c1ccccc1Cl | -0.5% | 57.6* | -5.0% | 23.9* | 1.8% | -1.2%
CCOCCn1cnc2sc(C(=O)NCC(=O)OCC)c(C)c2c1=O | 3.7% | 31.5* | -7.1% | 22.8* | -0.2% | 0.2%
C=CCCCCCCCCCCCC(O)CC(O)CO (stereo not given) (tested in a mixture with another compound) | · | · | · | · | · | 6.8%
O=C(COc1ccccc1)N1CCN(C(=O)c2ccc([N+](=O)[O-])cc2)CC1 | -7.6% | 35.9 | ? | 48.0* | 0.7% | -4.0%
COc1cc(NC(=O)Cn2c(=O)n(C(C)C)c(=O)c3oc4ccccc4c32)cc(OC)c1 | 2.1% | · | · | · | · | ·
Cc1cc(C)nc(NC(=S)NC(=O)c2ccccc2)n1 | -4.5% | 18.0 | 0.5% | 2.1 | 4.4% | ?
O=[N+]([O-])c1cccc(OCc2cn3cccnc3n2)c1 | 5.7% | 13.6 | -2.9% | 20.4* | -12.4% | 1.0%
COc1ccc(Cl)cc1NC(=O)c1sc(-n2nc(C)c(Cc3ccccc3)c2C)nc1C | -14.4% | · | · | · | · | ·
C/C(=N\NC(=O)c1ccc2c(c1)OCO2)c1ccc(NS(C)(=O)=O)cc1 | -2.6% | · | · | · | 12.1% | ·
Cc1ccc(C)n1-c1ccc(C(=O)NN)s1 | -0.7% | 25.7* | 3.9% | 26.1* | -0.6% | -2.3%
CC(=O)NC(=S)Nc1ccc(-c2nc3ccc(C)cc3s2)cc1 | 1.4% | 79.7* | -6.6% | 27.4* | 2.3% | 0.3%
COC(=O)C1OC(=O)C2O[C@@]23[C@]2(C)C(OC(C)=O)CC4C(C)(C)C(=O)CC[C@]4(C)C2CC[C@@]13C (stereo not given in full) | · | · | · | · | · | 6.0%
